Compounds with a hit are over-represented: about 3.1% of the library has one in this group of screens.
uPA surface inh – qHTS for Inhibitors of Cell Surface uPA Generation; Potency, µM (doses to about 38.3 µM), without a hit: top-dose activity change, negative = inhibition, most hits filed as inhibitors; AID 540303, 2011; cell surface uPA generation assay, qHTS; actives 0.31% (n = 330,000); active = well fitted inhibition curve with a large enough effect; inconclusive = small, poorly fitted or top-dose-only effect; inactive = no such curve, though single readings can be large or run the other way; tested in mouse RAW 264.7 cells; note: potency is the fitted concentration of half-maximal effect; % is set by controls: 0 for no effect and ±100 for the full control effect; nearly all actives have a fitted effect of over 55% in size
DRD3 agonist – qHTS of D3 Dopamine Receptor Agonist: qHTS; D3R DiscoveRx beta-arrestin cells, luminescence, 90 min; D(3) dopamine receptor (Homo sapiens), P35462; actives 0.58% (n = 410,000); max activation, %; in the data active = max activation above about 30%; note: 0% is about no effect
Target sequence (P35462 whole entry, looked up): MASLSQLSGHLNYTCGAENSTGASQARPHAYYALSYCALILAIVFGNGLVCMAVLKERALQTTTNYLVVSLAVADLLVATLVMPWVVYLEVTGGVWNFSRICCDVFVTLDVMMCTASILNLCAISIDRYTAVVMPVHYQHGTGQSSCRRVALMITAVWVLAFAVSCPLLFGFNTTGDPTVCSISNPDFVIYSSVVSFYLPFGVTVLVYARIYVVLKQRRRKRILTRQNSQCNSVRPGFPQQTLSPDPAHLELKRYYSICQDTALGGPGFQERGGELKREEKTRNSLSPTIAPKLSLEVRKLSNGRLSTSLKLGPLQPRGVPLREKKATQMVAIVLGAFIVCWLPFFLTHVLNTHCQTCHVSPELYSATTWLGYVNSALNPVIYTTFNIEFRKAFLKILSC
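Agonist mode: compounds and dopamine controls were applied to plated cells for 90 min at 37 degrees C after an overnight attachment at 1500 cells/well. Luminescent read-out followed 30 - 60 minutes at room temperature with DiscoveRx detection reagent.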
RGS4 inh – Inhibitors of Regulator of G Protein Signaling (RGS) 4: qHTS; actives 0.039% (n = 390,000); AID 504845, 2011; Transcreener GDP fluorescence polarization, RGS4-accelerated GTP hydrolysis; Potency, µM (series often up to 114 µM), for the others: top-dose activity change, negative = inhibition, hits mostly inhibitors; Regulator of G-protein signaling 4 (Homo sapiens), P49798; active = well fitted inhibition curve with a large enough effect; inconclusive = small, poorly fitted or top-dose-only effect; inactive = no such curve, though single readings can be large or run the other way; note: potency is the fitted concentration of half-maximal effect; % is set by controls: 0 for no effect and ±100 for the full control effect; nearly all actives have a fitted effect of over 75% in size
Target sequence (P49798 whole entry, looked up): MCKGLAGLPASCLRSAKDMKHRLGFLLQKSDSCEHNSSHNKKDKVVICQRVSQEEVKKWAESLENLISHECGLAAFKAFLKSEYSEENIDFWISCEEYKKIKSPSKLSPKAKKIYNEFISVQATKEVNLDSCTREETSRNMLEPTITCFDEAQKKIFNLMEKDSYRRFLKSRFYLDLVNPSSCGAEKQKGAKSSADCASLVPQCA
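MLSMR compounds (23 nl, pin-transferred) preincubated 10 min at room temperature with a 500nM (2x) first reagent, then RGS4 at 900nM (2x) plus Transcreener GDP mix added; fluorescence polarization (620/688 nm) read before and after 90 min at 30 °C.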
D3 antag – qHTS of D3 Dopamine Receptor Antagonist: qHTS; D(3) dopamine receptor (Homo sapiens), P35462; D3R cells, DiscoveRx beta-arrestin luminescence, antagonist mode; hits give low values; max response, negative = inhibition, %; actives 2.5% (n = 360,000); in the data active = max response below about -50%; inconclusive = no clear call, values can overlap the other calls; note: % is set by controls: 0 for no effect and ±100 for the full control effect
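Cells expressing the human receptor were seeded at 1500 cells/well, incubated overnight at 37 degrees C in 5% CO2, then exposed to library compounds with dopamine controls for 90 minutes at 37 degrees C before luminescent detection.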
Starred values were filed as active, the others as inactive; i = inactive; ? = inconclusive; . = no result given; ! = not confirmed by another sample; [ ] = another dose, or the depositor's remark.

SMILES	uPA surface inh	DRD3 agonist	RGS4 inh	D3 antag
O=C1C=CC(=O)C(C2=C3C(=O)N(CCc4ccccc4)CC(=O)N3CCC2)=C1	4%	-1	?	-72*
CC1(C)S[C@@H]2[C@H](NC(=O)Cc3ccccc3)C(=O)N2[C@H]1C(=O)O (tested in a mixture with another compound)	.	-6	.	.
Cc1ccc2c(=O)c(C(=O)c3ccccc3)cn(CC(=O)Nc3ccccc3C)c2n1	.	4	-17%	.
COc1ccc(NC(=O)CN2CCc3ccccc3C2)cc1OC	7%	-12	-13%	-8
O=C(CC(=O)c1cc(Cl)ccc1O)c1ccccc1	-29%	4	-14%	13
O=C(O)c1cccc(N2C(=O)c3ccc4c5c(ccc(c35)C2=O)C(=O)N(c2cccc(C(=O)O)c2)C4=O)c1	3%	-38	-27%	-107*
O=C(Nc1nc2ccc(F)cc2s1)c1ccc([N+](=O)[O-])o1	.	-9	.	-57*
Cc1ccc(-n2nnc3c(=O)n(Cc4cc(C)ccc4C)cnc32)cc1	-6%	-7	19%	-68*
N#Cc1c(NC(=O)c2cnccn2)sc2c1CCCC2	-11%	-4	-19%	4
CCc1noc(C)c1C(=O)OCC(=O)Nc1cccc(C)c1	-1%	4	7%	11
Cc1sc2ncnc(N3CCC(C(=O)NNC(=O)COc4ccccc4F)CC3)c2c1C	9%	34*	-4%	10
CC1CC=CC2C1C(=O)N(Cc1ccccc1)C2c1ccc2ccccc2c1C=Cc1ccccc1 (configuration not stated)	.	.	-6%	.
c1ccc(-c2nnc(CN3CCN(C(c4ccccc4)c4ccccc4)CC3)o2)cc1	-8%	-10	-1%	-56*
Cc1ccc(C(c2sc3nc(-c4ccco4)nn3c2O)N2CCC3(CC2)OCCO3)cc1 (configuration not stated)	.	1	6%	.
O=[N+]([O-])c1cc(Cl)cc(/C=N/Nc2nc3ccccc3s2)c1O	9%	-18	?	-60*
CC(C)(C)OC(=O)C[C@H]1C/C=C\C[C@H](CC(=O)N(CCO)Cc2ccccc2)C(=O)NCCOC1=O	0%	-1	23%	30
CN1CCN(CCCC(=O)c2ccc(F)cc2)CC1	2%	-6	-6%	-60*
COC(=O)c1ccc(Cl)cc1NC(=O)N(Cc1ccc(OC)cc1)C1CCN(C(C)=O)CC1	.	9	-9%	.
CCCCC(=O)N(C)c1c(CC)nc2c(OCC(=O)c3ccc(F)cc3)cccn12	.	3	.	32
CC(=O)N1CCc2c(sc(NC(=O)Cc3ccccc3)c2C(N)=O)C1	4%	-10	-4%	0
CN1CCC(=C2c3ccccc3Sc3ccccc32)CC1	?	-97	-1%	-108*
CC(=O)NC(c1ccccc1)c1c(O)ccc2ccccc12 (configuration not stated)	-2%	34*	4%	-7
CC(C)n1nc(C(=O)OCC(=O)c2c[nH]c3ccccc23)c2ccccc2c1=O	.	59*	16%	46
Cc1cccc(-c2nc(C)c(CCNC(=O)C(=O)Nc3cccc(Cl)c3C)s2)c1	.	4	-24%	.
COCCCn1c(C(=O)NCCN2CCOCC2)cc2c(=O)n3cccc(C)c3nc21	-9%	2	11%	-54*
SMILES	uPA surface inh	DRD3 agonist	RGS4 inh	D3 antag
COCc1cc(C)nc(SCC[N+](C)(C)CC(=O)c2ccccc2)c1C#N	0%	-11	6%	-55*
Cc1cc(-c2c(C)[nH]n(-c3ccc(Cl)cc3)c2=O)n[nH]1	-7%	-11	23%	-60*
COC(=O)c1ccccc1NC(=O)Cn1c(=O)n(-c2ccc(C)cc2)c(=O)c2ccccc21	.	0	3%	.
Cc1ccc(SCCOCCN2CCOCC2)cc1	-7%	-10	-22%	-27
COc1ccc(N2CCN(C(CNC(=O)C(=O)NCCc3ccccc3)c3cccnc3)CC2)cc1 (configuration not stated)	.	10	-6%	.
COc1ccc(C(=O)/C=C/Nc2ccc([N+](=O)[O-])cc2C)cc1OC	1%	-8	-43%	7
COc1ccccc1CCc1nnc(CCC(=O)NCCC2CCCCO2)o1 (configuration not stated)	.	-5	.	-6
CC(C)CCC[C@@H](C)[C@H]1CC(=O)C2=C3CC[C@H]4C[C@@H](O)CC[C@]4(C)[C@H]3CC[C@@]21C	.	-1	.	.
CC(=O)c1ccc(N2CCN(c3ncnc4c3nc3n4CCCC3)CC2)cc1	.	-15	13%	.
O=C(Nc1cccc(Cl)c1)NC1CC2CCC(C1)N2Cc1ccco1 (configuration not stated)	-2%	-2	-4%	-67*
O=C(CCC1COc2ccccc2O1)Nc1ccccn1 (configuration not stated)	-5%	-1	-2%	-4
O=c1[nH]c2ccccc2cc1-c1noc(-c2cccnc2)n1	.	48*	-3%	8
OCCN1CCN(c2nc(NCc3ccco3)c3ccccc3n2)CC1	3%	-20	12%	-82*
Cc1ccc(OCC(=O)Nc2ccc(S(=O)(=O)N(Cc3ccccc3)c3ccccc3)cc2)cc1	.	-17	21%	.
O=[N+]([O-])c1cc2oc3c(c2c(C=NCc2ccccc2)c1O)CCCC3	0%	13	-49%	-85*
NC(=O)C1CCN(C(=O)CSc2nc3ccccc3[nH]2)CC1	4%	5	-24%[11.4 µM]	15
O=C(c1cccs1)N1CCc2c([nH]c3ccccc23)C1c1ccc(Cl)cc1 (configuration not stated)	6%	-6	-18%	-53*
COc1ccc(-c2nc(-c3ccccn3)no2)cc1	1.4µM*	3	5%[11.4 µM]	8
COC(=O)c1cc(CN2CCN(c3ccccc3)CC2)ccc1O	-2%	5	14%	-56*
Cc1ccc(/C=C/C(=O)N2CCCN(C(=O)/C=C/c3ccc(C)cc3)CC2)cc1	-11%	-13	-1%	-58*
Cc1sc2ncnc(N3CCC(C(=O)NNC(=O)COc4ccccc4Cl)CC3)c2c1C	19%	30*	6%	48
CCCCNC(=O)c1sc(=S)n2c1[nH]c(=O)c1ccccc12	0%	0	-35%	-50*
CN1CCN2c3ncccc3Cc3ccccc3[C@@H]2C1	-5%	-37	10%	-27
O=C(NCc1nc2ccccc2[nH]1)C1=C[C@@H](C2CCCCC2)C[C@@H](OCc2ccc(CO)cc2)O1	?	11	17%	79
CCCn1c2ccccc2c2cnn(CC(=O)Nc3ccccc3OC)c(=O)c21	.	9	8%	.
CC1CN(CCCCOc2ccc3ccccc3c2)CC(C)O1 (configuration not stated)	-2%	-21	9%	?

Source: PubChem BioAssay
